# Results published in ChEMBL document CHEMBL3988442, “University of Dundee, Small-Polar-MMV Screening Library” (2021).
# Molecular target: AMP-activated protein kinase, AMPK (Homo sapiens) (UniProt P54646+O43741+P54619+Q9UGJ0+Q9Y478+Q13131+Q9UGI9)
# Assay: AMP-dependent Kinase enzyme assay. An in vitro enzyme assay that detects ADP turnover that is directly proportional to AMPK activity. This uses naive AMPK that is activated during the assay with MK-8722
# Assay type: functional
# Set-up: scale not given: direction of the effect not stated beside the values
# Conditions: 30 µM
row,Structure (SMILES),Percent Effect [%]
1,CCCn1ccnc1-c1cccc(NC(=O)C2CCCOC2)c1 (centres undefined),-0.71
2,Cc1n[nH]c(C)c1CCNC(=O)Nc1ccc(S(C)(=O)=O)cc1,4.13
3,Cc1ccc(-c2cc(CS(=O)(=O)NC3CCCNC3=O)on2)cc1 (centres undefined),5.82
4,COc1ccc(NC(=O)N2CCOCC(CN(C)C)C2)c(C)c1 (centres undefined),1.75
5,O=C(CNc1ccc(OC2CCOC2)cc1)NCc1ccco1 (centres undefined),7.98
6,CC(NC(=O)Nc1ccc(-c2csnn2)cc1)C(=O)NC(C)(C)C (centres undefined),-8.32
7,CC(NS(N)(=O)=O)c1ccc(OCc2ccc(F)cc2)cc1 (centres undefined),3.51
8,Cc1ccc(N(CCC#N)C(=O)CCc2cscn2)cc1C,-7.79
9,CCn1ncnc1C1CC(=O)NCc2nc(N3CCOCC3)sc21 (centres undefined),-10.6
10,O=C(Cn1ccc2ncccc2c1=O)N1CCCCC1,-2.48
11,CCNc1ncc(C(=O)NCc2csc(-c3cnccn3)n2)cn1,-2.88
12,O=S(=O)(NC1CCN(CC(F)(F)F)C1)c1cc(F)cc(F)c1 (centres undefined),4.84
13,CCN(CC(=O)NC(C)(C)C)Cc1cccc2c1OCCO2,-0.533
14,COc1ccc(C(=O)N2C[C@@H](O)[C@H](NCCc3ncccc3C)C2)cc1,-1.16
15,CS(=O)(=O)NC1CCN(Cc2coc(-c3ccc(Cl)cc3)n2)CC1,1.23
16,O=c1cc(N2CCCCC2)cnn1Cc1noc(C2CCCO2)n1 (centres undefined),4.71
17,Cc1cccc(OC2CCN(Cc3ncc[nH]3)CC2)c1,-0.938
18,CN(Cc1cn(C2CCNCC2)nn1)CC1CCCO1 (centres undefined),3.31
19,CC1CCN(C(=O)CCN2Cc3ccccc3C[C@H]2C(N)=O)C1 (some centres undefined),-7.65
20,Cc1nc[nH]c1CN(C)Cc1cnn(-c2ccc(F)cc2)c1,10.8

row,Structure (SMILES),Percent Effect [%]
1,CCCc1nc(NC2(COC)CCCC2)c2cnn(C)c2n1,7.33
2,COc1ccc(-c2cc3nc(CCNC(=O)C4CC4)nn3cn2)cc1,-2.76
3,Cc1cccc(C(C(=O)NC(C)(C)CN2CCCC2)N(C)C)c1 (centres undefined),-15.9
4,CC(C)c1cc(NC(=O)Cn2cnc3ccccc3c2=O)[nH]n1,6.52
5,CCC(NCCn1cccn1)C(=O)Nc1cc(C)on1 (centres undefined),2.9
6,COc1ccc(S(=O)(=O)NC(=O)C(C)OC)c(OC)c1 (centres undefined),-4.37
7,CC(C)Cn1ccnc1CNC(=O)N1CCCC1CN1CCOCC1 (centres undefined),-4.29
8,CCc1ccc2nc(C)cc(C(=O)NC3CCC(=O)N(C)C3)c2c1 (centres undefined),-7.18
9,O=C1CCC2(CCOC2)CN1Cc1nncn1CCc1ccccc1 (centres undefined),14.2
10,COCC[C@]1(O)CCN(Cc2ccccn2)C[C@H]1C,5.38
11,CCCS(=O)(=O)NCc1ncc(C)c(OC)c1C,6.9
12,CN(C)c1cc2c(nn1)CCN(C(=O)c1ccc(-n3cccn3)nc1)C2,2.65
13,Cn1cc(S(=O)(=O)NCc2ccsc2)cn1,-0.312
14,Cc1cc(-c2cnc(N3CCN(C)CC3)nc2C(C)C)on1,16.2
15,COc1ccc2c(c1)OCC(C(=O)NCc1nc3c(s1)CCCC3)C2 (centres undefined),8.94
16,COC(=O)NCC(=O)N1CCCn2nc(CN3CC[C@H](F)C3)cc2C1,5.46
17,COc1ccc(CCN2CCCC(n3cncn3)C2)cc1 (centres undefined),0.286
18,COc1ccc(Cl)cc1C(=O)N1C[C@H](C(C)C)[C@@H](N)C1,6.24
19,O=C1CN(C(=O)CC2c3ccccc3CCc3ccccc32)CCN1,30.9
